Shiga inhibitor: blocks Shiga toxin action in Vero cells. Vero cells, Shiga toxin protein synthesis inhibition reporter. inhibition, % at 38.7 µM. hit rate 9.2% among 290,000. AID 2315; in the data active means inhibition mostly above about 28%, no sharp cut-off; inactive means mostly below about 43%; further: 0% is about no effect
LmPK inh: inhibitors of Leishmania mexicana pyruvate kinase | purified LmPK, Kinase-Glo ATP luminescence, 1 h | Potency, µM (titrated, usually from 57.5 µM), without a hit: at the top dose activity change, negative = inhibition, usual class: inhibitors | hit rate 0.37% among 290,000; further: potency means the concentration at half of the fitted maximal effect; on the % scale 0 is the no-effect control and ±100 the full control effect
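ATP generated from ADP (0.1 mM) and PEP (0.5 mM) by 0.1 nM LmPK over 1 h at room temperature (pH 7.2 imidazole buffer) was detected by coupled luciferase luminescence. Values were normalized to uninhibited and no-enzyme wells.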
Sm TGR inh: inhibitors of Schistosoma mansoni thioredoxin glutathione reductase. Q962Y6. purified TGR, DTNB reduction, TNB absorbance 405 nm. Potency, µM (series often up to 114 µM), inactives show at the highest dose activity change, negative = inhibition, actives largely listed as inhibitors. hit rate 3% among 360,000; further: potency means the concentration at half of the fitted maximal effect; on the % scale 0 is the no-effect control and ±100 the full control effect; nearly all actives have a fitted effect of over 60% in size
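TGR 20 nM + NADPH 100 uM (dispensed conc.), cpd preinc 15 min RT; start with NADPH (500 uM addition) then DTNB (15 mM addition). Kinetic TNB absorbance, 405 nm filter. Four-parameter Hill fit across titration.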
CHX counter: counter-screen hit for Shiga toxin inhibitors, cycloheximide; cell reporter, cycloheximide protein synthesis inhibition counterscreen; hit rate 12% among 300,000; AID 2314; max response, %; in the data active means max response mostly above about 13%, no sharp cut-off; inactive means mostly below about 14%; further: read at 38.3 µM for the half of the compounds with a filed dose; 0% is about no effect
Giardia FBPA inh: Giardia lamblia aldolase inhibition; hit rate 0.71% among 290,000; A8B2U2; purified Giardia FBPA; Potency, µM (titrated, usually from 59.6 µM), for inactives: at the top dose activity, negative = inhibition, usual class: inhibitors; further: potency means the concentration at half of the fitted maximal effect; on the % scale 0 is the no-effect control and ±100 the full control effect; nearly all actives have a fitted effect of over 55% in size
Target sequence (A8B2U2 whole entry, looked up): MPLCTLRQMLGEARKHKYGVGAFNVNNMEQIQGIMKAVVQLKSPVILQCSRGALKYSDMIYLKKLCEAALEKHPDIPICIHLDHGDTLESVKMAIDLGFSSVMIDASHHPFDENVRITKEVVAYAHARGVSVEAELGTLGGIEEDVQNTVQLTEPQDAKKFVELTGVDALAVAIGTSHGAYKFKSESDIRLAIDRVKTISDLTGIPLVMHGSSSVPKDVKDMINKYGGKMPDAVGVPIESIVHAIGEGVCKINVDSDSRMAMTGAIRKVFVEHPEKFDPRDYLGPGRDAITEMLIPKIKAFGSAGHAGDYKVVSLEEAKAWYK
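Giardia FBPA (40 nM reagent) was preincubated 10 min at RT with compound (up to 57.5 uM final), then substrate plus GAPDH/TPI/NAD/arsenate coupling system with diaphorase/resazurin was added; resorufin fluorescence (525/598 nm) was read after 20 min.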
Tb PYK inh: blocks Trypanosoma brucei pyruvate kinase | TbPYK enzyme, Kinase-Glo Plus ATP luminescence, 45 min | hit rate 0.12% among 410,000 | Q57TT1 | Potency, µM (highest dose often 76.8 µM), for inactives: top-dose activity, negative = inhibition, actives largely listed as inhibitors; further: potency means the concentration at half of the fitted maximal effect; on the % scale 0 is the no-effect control and ±100 the full control effect; nearly all actives have a fitted effect of over 50% in size
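ADP (130 uM final) triggers the TbPYK reaction after compound addition; incubation is 45 min at room temperature. Kinase-Glo Plus is then added and luminescence imaged. Normalized data are fitted to concentration-effect curves.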
* = called active by the depositor; i = inactive; ? = inconclusive; nt = not tested or not shown; [ ] = another dose, or the depositor's remark. This is one part of a sample in which hits are shown more often than they occur. Unless noted, the call rests on the fitted dose curve; in most records, active means well fitted curve in the direction sought with a large enough effect; inconclusive means small, poorly fitted or top-dose-only effect, or another doubt; inactive means no such curve, though single readings can be large; an effect the other way counts as inactive or inconclusive.

SMILES	Shiga inhibitor	LmPK inh	Sm TGR inh	CHX counter	Giardia FBPA inh	Tb PYK inh
O=C1CCCC2=C1C1O[C@](CCCCN3C(=O)c4ccccc4C3=O)(Cc3c1ccc1ccccc31)O2	i	-7.0%[11.5 µM]	6.3%[22.9 µM]	5.7	3.9%[12.9 µM]	nt
CC(Sc1nnc(Cc2cccs2)n1C1CCCCC1)C(=O)NCc1ccco1 (stereo not drawn)	-18.5	2.3%	50.1µM*	-5.9	1.1%	0.9%
CCc1cccc(NC(=O)c2cc3c(=O)oc4ccc(C)cc4c3s2)c1	nt	nt	-2.1%	nt	nt	-6.7%
O=C(Nc1nc2ccsc2c(=O)s1)c1ccc(F)cc1Cl	73.4*	1.7%	?	33.0*	-3.7%	-1.7%
Cc1[nH]c(/C=C2/C(=O)Nc3ccc(S(=O)(=O)Cc4c(Cl)cccc4Cl)cc32)c(C)c1C(=O)N1CCCC1CN1CCCC1 (stereo not drawn)	-22.4	nt	nt	-11.5	0.2%	nt
CC/C=C\[C@H](O)[C@H](O)C1=C(C)C(=O)[C@]2(O1)C(=O)N[C@@](OC)(C(=O)c1ccccc1)C2O (stereo partly drawn)	-10.8	5.8%	39.8µM*	-2.2	-10.7%	-7.4%
CCc1cc2c(SCC(=O)N3CCN(C(=O)c4cccs4)CC3)ncnc2s1	nt	nt	nt	nt	nt	6.5%
O=C(c1ccc(Cl)cc1)C(CN1CCCC1)c1ccccc1 (stereo not drawn)	2.7	0.0%	28.2µM*	-9.1	?	-4.9%
O=C(Nc1ccc2snnc2c1)N1CCOCC1	-1.8	-1.2%	0.0%	-4.7	-0.3%	2.4%
Cc1nc2sc(-c3ccccc3)cc2c(=O)n1/N=C/N(C)C	72.1*	-18.6%	1.8%	37.3*	-9.9%	-0.9%
C=CCNc1nc(-c2c(C)nc3sccn23)cs1	50.0*	0.0%	0.8%	24.8*	?	-2.1%
O=C(COC(=O)c1cc(Cl)ccc1O)NCC1CCCO1 (stereo not drawn)	nt	nt	-0.9%	nt	nt	3.7%
N#CCCN(C(=O)COC(=O)c1cc2ccccc2oc1=O)c1ccccc1	nt	nt	-8.1%	nt	nt	3.3%
O=C1/C(=C\c2ccco2)SC(=S)N1c1ccccc1	38.8	3.6%	?	6.9	?	3.8%
O=C(c1ccccc1)c1ccc(N2CCOCC2)c(F)c1	131.4*	-4.4%	0.8%	20.5*	-2.1%	0.6%
CC12C=C(/C=C/c3ccc(C(F)(F)F)cc3)C(C)(C1)C(c1ccc(C(F)(F)F)cc1)CC2=O (stereo not drawn)	nt	nt	nt	nt	-1.0%[12.9 µM]	nt
COc1cccc(-c2cc(C(F)(F)F)nc(-n3nc(C)c(Br)c3C)n2)c1	nt	nt	0.4%	nt	nt	3.0%
CCSc1ncnc2c1sc1nc3c(cc12)COC(C)(C)C3	29.0	3.9%	-23.3%	19.2*	-0.5%	-20.1%
CC(=O)OC[C@@H]1O[C@@H](O/N=C2/C[C@@H](O)[C@@H](O)[C@@H]3[C@@H]4C(=O)N(C(C)(C)C)C(=O)[C@H]4CC[C@@H]23)[C@H](OC(C)=O)[C@H](OC(C)=O)[C@@H]1OC(C)=O	nt	nt	nt	nt	-1.7%[12.9 µM]	nt
O=C(NCc1cccnc1)c1ccccc1NS(=O)(=O)c1ccc(F)cc1	-4.0	1.9%	-0.5%	-1.6	-5.8%	8.8%
O=C(NCC1CCCO1)c1csc(Nc2cccc3ccccc23)n1 (stereo not drawn)	77.3*	14.1µM*	0.5%	41.1*	16.1%	4.1%
O=C1c2ccccc2C(=O)N1/N=C/c1ccc(O)c(O)c1	47.3*	-13.2%	-9.8%	9.1	?	-10.3%
FC(F)(F)c1ccc2c(c1)N1CCCC1CN2 (stereo not drawn)	5.5	-1.2%	-17.4%	-2.0	-20.6%	?
CCN(CC)c1ncnc2c1cnn2Cc1ccc(C)cc1	16.6	-2.4%	6.7%	7.1	-3.0%	-1.6%
CCc1cc(C(=O)N(CC)CC(=O)Nc2ccc(OC)cc2)sc1C	nt	nt	-15.9%	nt	nt	6.8%
SMILES	Shiga inhibitor	LmPK inh	Sm TGR inh	CHX counter	Giardia FBPA inh	Tb PYK inh
CC(=O)Nc1cccc(NC(=O)C2(c3cccs3)CCOCC2)c1	nt	nt	-3.0%	nt	nt	-0.5%
CCOC(=O)c1ccc(N2CCOCC2)c(NC(=O)c2nccnc2C(=O)O)c1	-8.8	-3.7%	1.2%	0.6	nt	-6.0%
O=C(NC(=S)Nc1ccc2oc(=O)ccc2c1)c1ccccc1F	-13.7	1.0%	-12.4%	24.6*	-5.1%	-0.8%
O=C1c2cc(S(=O)(=O)NCCO)ccc2-c2ccc(S(=O)(=O)NCCO)cc21	-19.1	0.2%	6.7%	-3.2	3.4%	-4.9%
CCN(CC)C(NC(=O)Cc1ccccc1)C(Cl)(Cl)Cl (stereo not drawn)	-6.8	1.1%	17.8µM*	-0.6	-0.6%	-6.2%
COc1ccccc1N1CCN(C(CNC(=O)c2ccc3c(c2)OCO3)c2cccnc2)CC1 (stereo not drawn)	26.4	-0.4%	-22.7%	15.0*	0.2%	3.4%
c1ccc(Cc2nc(-c3ccccn3)no2)cc1	94.2*	-13.1%	3.5%	50.2*	-3.8%	-14.4%
COC(=O)c1ccc(CSc2nc(-c3ccccc3)cs2)o1	44.8	-3.2%	0.0%	21.9*	-0.6%	-9.2%
O=C(Nc1ccccc1)c1ccc(CN2CCc3ccccc3C2)cc1	54.4	-1.8%	5.6%	27.1*	4.7%	-4.9%
COc1cccc(-c2nc(CS(=O)(=O)c3ccccc3)no2)c1	91.1*	0.5%	-3.0%	50.8*	-8.4%	3.1%
CC1CN=C(Nc2ccccc2)S1 (stereo not drawn)	7.8	1.3%	3.0%	9.2	-10.1%	-4.6%
COc1ccc(NC(=O)Cc2c(F)cccc2Cl)cc1	61.8*	-0.1%	nt	30.8*	-9.7%	-16.8%
N#Cc1ccc(C(=O)NC2CCCCCCC2)cc1	82.7*	0.1%	-7.9%	22.2*	2.8%	-3.3%
Cc1cc(C(=O)Cn2nc(C(=O)O)c3ccccc3c2=O)c(C)n1CCc1ccc(F)cc1	19.2	4.4%	12.9%	20.1*	-1.3%	0.8%
COc1ccc2cc(C(=O)C3CCCN(C(=O)c4cccnc4)C3)ccc2c1 (stereo not drawn)	32.3	-0.9%	-0.9%	-1.4	-2.4%	0.3%
COC(=O)[C@@]1(Cc2ccc(OC)cc2)[C@H]2c3cc(C(=O)N(C)C)n(CCc4ccc(O)c(OC)c4)c3C[C@H]2CN1C(=O)c1ccccc1	nt	nt	nt	nt	-0.1%	nt
C[C@@H](C(=O)Nc1nc2ccccc2s1)N1C(=O)C2CC=CCC2C1=O (stereo partly drawn)	22.0	0.4%	-7.2%	16.7	-0.9%	-2.7%
CC(NC(=O)Cn1cc([N+](=O)[O-])cn1)c1ccc(C(C)(C)C)cc1 (stereo not drawn)	nt	nt	nt	nt	nt	0.8%
CC(=O)Cc1nsc(NC(=O)c2cccs2)n1	15.9	-13.8%	-15.4%	30.7*	-0.6%[12.9 µM]	0.7%
O=C(c1cc(F)ccc1F)N1CCC(N2CCC(C(=O)N3CCCC3)CC2)CC1	2.5	0.5%	?	17.3*	nt	-0.1%
CCNC(=S)NNC(=O)c1ccncc1	-10.7	-0.9%	-1.5%	-2.2	?	-3.3%
O=c1oc2ccc(Cl)cc2cc1-c1cn2c(n1)sc1ccccc12	nt	nt	2.8%	nt	nt	2.5%
Cn1c(CSc2nc3ccccc3n2C)nc2ccccc21	48.1	-2.4%	12.2%	19.1*	nt	4.5%
O=C(Nc1ccc2nsnc2c1)N1CCCCCC1	108.8	-9.6%	-2.1%	42.5*	-26.4%	11.1%
